# High-throughput results: PubChem, National Center for Advancing Translational Sciences (NCATS)
# TRHR PAM = allosteric enhancers of human TRH receptor; actives 0.66% (n = 360,000); P34981; enhancement, % at 2 µM; TRHR cells, fluo-8 calcium fluorescence, EC20 TRH enhancement; AID 493056; in the data active = enhancement above about 30%; also: 0% is about no effect
# Target sequence (P34981 whole entry, looked up): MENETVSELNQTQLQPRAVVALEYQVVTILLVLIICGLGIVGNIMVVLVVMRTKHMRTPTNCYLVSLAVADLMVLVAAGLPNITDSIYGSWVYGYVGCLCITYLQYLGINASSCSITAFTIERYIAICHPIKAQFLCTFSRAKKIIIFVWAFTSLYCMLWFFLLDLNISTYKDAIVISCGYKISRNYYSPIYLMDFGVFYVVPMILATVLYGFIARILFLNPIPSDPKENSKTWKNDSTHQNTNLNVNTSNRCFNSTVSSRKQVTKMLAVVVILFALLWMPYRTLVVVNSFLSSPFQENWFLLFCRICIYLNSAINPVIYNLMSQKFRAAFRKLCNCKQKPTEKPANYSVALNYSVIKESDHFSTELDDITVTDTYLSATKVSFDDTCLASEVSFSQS
#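 Enhancer read-out: after compound pinning and an initial kinetic agonist-mode read, an EC20 of TRH (10 nM final) was injected and fluo-8 calcium signal (Ex 480/Em 530) followed at 1 s/cycle for 100 cycles in TRHR-expressing cells.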
# D1 ag = human D1 receptor agonism; P21728; AID 504660; HEK293 T-REx D1 cells, calcium flux, agonist mode; actives 1% (n = 360,000); activation, % at 2 µM; also: 0% is about no effect
#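 Agonism was scored from calcium flux recorded over 180 s (1 read/s) after pintool compound addition, following a 10-cycle baseline. Cells were inducible force-coupled HEK293 TREx D1, plated overnight at 30 C and loaded with no-wash calcium dye.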
# TRHR ag = TRH receptor (human) agonism; P34981; TRHR cells, calcium flux fluo-8, FDSS agonist mode; activation, % at 2 µM; actives 0.18% (n = 360,000); also: 0% is about no effect
#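 Fluo-8-loaded TRHR cells; 10 s baseline, compound added, kinetic Ca2+ fluorescence read 1/s, agonist mode.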
# D1 antagonist = human D1 dopamine receptor antagonism. P21728. HEK293 TREx D1 cells, calcium flux, dopamine EC80; hits give low values. activity change, negative = inhibition, % at 10 µM. actives 3.2% (n = 360,000). AID 504652; in the data active = activity change below about -30%; also: % is scaled to controls: 0 for no effect and ±100 for the full control effect
#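 Tetracycline-induced HEK293 T-REx cells with force-coupled D1 receptor were loaded with a no-wash calcium dye. Compound was added after a 10 s baseline and read kinetically for 180 s; EC80 dopamine was then added and calcium flux followed another 180 s.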
# D1 potentiator = potentiators of human D1 dopamine receptor. P21728. HEK293 TREx D1 cells, calcium flux, dopamine EC20 potentiation. potentiation, % at 10 µM. actives 0.036% (n = 360,000); in the data active = potentiation above about 30%; also: 0% is about no effect
# Starred values were filed as active, the others as inactive; . = not tested or not shown; ! = repeats disagree. An excerpt weighted towards active compounds, which were near 4.7% of everything screened. Rule as the data show it, unless noted: active = activation above about 30%; inactive = the rest.
SMILES,TRHR PAM,D1 ag,TRHR ag,D1 antagonist,D1 potentiator
CCCCCc1nc2ccccc2c(=O)n1-c1ccc(Cl)cc1[N+](=O)[O-],-6,-1,0,-44*,1
Cc1cccc(NC(=O)Cn2cc(C(=O)c3ccccc3)c3ccccc32)c1C,-6,4,1,-18,-3
Cc1cc(C)cc(N2C(=O)/C(=C\c3ccc(N4CCN(C)CC4)o3)C(=O)NC2=S)c1,1,44*,28,-4,-4
COC(=O)C1=C(c2cccc(OCc3ccccc3)c2)C[C@@H]2CC[C@H]1N2C(=O)NCc1ccccc1C(F)(F)F,34*,4,1,-1,-3
Cc1ccc(S(=O)(=O)NCC2CCC(C(=O)N3CCC4(CC3)OCCO4)CC2)cc1 (stereo unspecified),2,4,1,-55*,-13
CN1CCN(c2csc3ccc(F)cc3c2=O)CC1,6,0,1,-9,-1
CCc1ccc(-n2nc(C)c3c2NC(=O)CSC3c2ccc(OC)cc2OC)cc1 (stereo unspecified),-24,1,0,0,-5
COc1ccc(-c2nc(CN3C(=O)CN=C(c4ccccc4)c4cc(Cl)ccc43)c(C)o2)cc1,23,12,0,-28,-3
Cc1ccc(-n2nc(C)c3c2NC(=O)CSC3c2ccc(O)cc2)cc1Cl (stereo unspecified),0,-1,0,1,0
Cc1ccc(-n2c(O)c(/C=C/C=Nc3ccccc3)c(=O)[nH]c2=O)cc1,-5,50*,24,22,8
O=CC(Cl)P(=O)(N1CCOCC1)N1CCOCC1 (stereo unspecified),0,1,0,-36*,-6
COC(=O)C1=C(c2ccccc2OCc2ccccc2)C[C@@H]2CC[C@H]1N2C(=O)NCCOc1ccc(OC)cc1,-4,2,1,-38*,-5
COc1ccc(-c2nc(CN3C(=O)CN=C(c4ccccc4)c4ccccc43)c(C)o2)cc1OC,-1,4,-1,-31*,-4
COC(=O)C1=C(c2cccc(C#N)c2)C[C@@H]2CC[C@H]1N2C(=O)NC1CC1,-1,1,0,.,0
CC1CN(CCc2ccccc2)CC(C)O1 (stereo unspecified),-1,1,-1,0,-4
CCC(=NCCc1c[nH]c2ccccc12)c1c(O)n(C)c(=O)n(C)c1=O,-2,11,0,-31*,-4
Cc1ccc(N2CCN(CCc3ccccc3)CC2)cc1,4,4,0,-44*,-11
FCCN(CCF)c1cccc(Cl)c1,5,0,-1,-34*,4
Cc1oc(-c2ccc(Cl)cc2)nc1CN1C(=O)CN=C(c2ccccc2)c2ccccc21,-3,5,0,-16,-2
COC(=O)C1=C(c2cccc3c2S(=O)(=O)c2ccccc2-3)C[C@@H]2CC[C@H]1N2C(=O)N1CCOCC1,3,1,-1,7,2
NC(=O)c1ccsc1NC(=O)COC(=O)Cc1ccccc1,10,17,0,-32*,-6
CN(CCc1ccccc1)Cc1c[nH]c2ccccc12,10,12,3,-66*,-13
COc1ccc(C)cc1NC(=O)c1cccn(Cc2cccc([N+](=O)[O-])c2)c1=O,4,0,1,.,5
O=C(Nc1ccc(Br)cc1C(=O)c1ccccc1Cl)c1ccc(Br)cc1,-2,4,1,3,0
COC(=O)C1=C(c2ccc(OC)c(OC)c2)C[C@@H]2CC[C@H]1N2C(=O)NC1CC1,-1,1,0,.,1
NCCc1c[nH]c2ccccc12,1,-1,0,3,0
CCOC(=O)C1=C(N)OC2=C(C(=O)CC(C)(C)C2)C12C(=O)Nc1ccccc12 (stereo unspecified),-3,1,0,-37*,-12
OC(COCc1ccc(Cl)cc1)CN1CC=C(c2ccccc2)CC1 (stereo unspecified),10,29,-1,-8,-6
